From PubChem
Lamin A splicing = LMNA splicing modulation. HeLa LMNA splicing GFP/RFP minigene ratio, 48 h. Potency, µM (titrated, usually from 46.1 µM), without a hit: at the top dose ratio change, negative = inhibition, usual class: inhibitors. 200,000 tested, 0.01% active. AID 1487; active = well fitted inhibition curve with a large enough effect in the signal ratio, with a control signal flat, not every such curve was filed as active; inconclusive = small, poorly fitted or top-dose-only effect, or effect the other way, or a change in a side signal; the % refers to the signal ratio
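S3 HeLa cells stably expressing lamin A-EGFP splicing minigene plus DsRed2, 600 cells/well, 48 h compound exposure at 37C. Laser-scanning cytometry; analysed as GFP (500-530 nm)/RFP (575-640 nm) total intensity ratio; 0.5% DMSO vehicle.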
ALDH1A1 block = inhibitors of human aldehyde dehydrogenase 1A1; P00352; Purified ALDH1A1, NADH fluorescence, propionaldehyde substrate; Potency, µM (doses to about 75.3 µM), for the others: at the highest dose activity, negative = inhibition, hits mostly inhibitors; 220,000 tested, 7.3% active; active = well fitted inhibition curve with a large enough effect, not every such curve was filed as active; inconclusive = small, poorly fitted or top-dose-only effect, or another doubt; inactive = no such curve, though single readings can be large or run the other way;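 note: plate controls were no enzyme wells and a reference inhibitor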
HPGD inh = HPGD (human) dehydrogenase inhibition. P15428. purified HPGD, NADH fluorescence kinetic, PGE2 substrate. Potency, µM, for inactives: at the top dose activity change, negative = inhibition, most hits filed as inhibitors. 150,000 tested, 4.3% active; active = well fitted inhibition curve with a large enough effect, not every such curve was filed as active; inconclusive = small, poorly fitted or top-dose-only effect, or another doubt; inactive = no such curve, though single readings can be large or run the other way
Target sequence (P15428 whole entry, looked up): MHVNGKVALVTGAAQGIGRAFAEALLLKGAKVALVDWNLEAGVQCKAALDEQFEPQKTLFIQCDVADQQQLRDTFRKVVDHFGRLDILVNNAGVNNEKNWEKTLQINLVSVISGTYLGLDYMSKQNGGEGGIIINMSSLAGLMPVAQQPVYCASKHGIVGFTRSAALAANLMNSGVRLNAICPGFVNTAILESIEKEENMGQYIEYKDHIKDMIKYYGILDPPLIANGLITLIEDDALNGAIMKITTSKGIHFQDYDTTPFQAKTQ
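20 nM HPGD preincubated 15 min at room temperature with compound in 50 mM Tris-HCl pH 8, 0.01% Tween 20. Started with 1 mM NAD+ and 30 uM prostaglandin E2; NADH fluorescence (360/450 nm) read 5 times over 30-s intervals, last minus first.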
IMPase Li inh = IMPase inhibition in cells with lithium potentiation; AID 1457; CHO-M1 cells, IP1 TR-FRET (IP-One), carbachol + lithium; 210,000 tested, 0.35% active; Potency, µM (titrated, usually from 59.4 µM), without a hit: at the highest dose activity, negative = IMPase inhibition, most hits filed as inhibitors;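 note: IP1 builds up when IMPase is blocked and the TR-FRET signal falls; plate controls were basal vehicle for no effect and high inhibitor control for full effect; nearly all actives have a fitted effect of over 50% in size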
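Lithium-sensitised IP1 accumulation assay; M1-expressing CHO cells treated 30 min at 37C with compound. Competitive antibody detection by time-resolved FRET followed a 10 min room-temperature lysis step.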
Luc counter = blocks Kinase-Glo luciferase, a counter-screen artifact; 200,000 tested, 0.28% active; Kinase-Glo luciferase, ATP luminescence, 8 min; Potency, µM (highest dose often 38.3 µM), without a hit: at the top dose activity change, negative = inhibition, usual class: inhibitors; note: nearly all actives have a fitted effect of over 60% in size
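Inhibition of Kinase-Glo luciferase light generation was assessed at 10 uM ATP in pH 7.2 imidazole buffer, with luminescence measured after eight minutes at ambient temperature.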
Numbers without * were called inactive; u = inconclusive; x = not tested or not shown; ! = a repeat was not active; [ ] = remark or other dose. Sampled rows, rich in hits. Any-hit rate of the full collection: about 9%. Unless noted, calls come from the whole dose curve; as a rule, active = well fitted curve in the direction sought with a large enough effect; inconclusive = small, poorly fitted or top-dose-only effect, or another doubt; inactive = no such curve, though single readings can be large; an effect the other way counts as inactive or inconclusive. Unless noted, % is set by controls: 0 for no effect and ±100 for the full control effect; potency is the fitted concentration of half-maximal effect.

SMILES	Lamin A splicing	ALDH1A1 block	HPGD inh	IMPase Li inh	Luc counter
CC[C@@]1(O)C(=O)OCc2c1cc1n(c2=O)Cc2cc3cc(O)ccc3nc2-1	x	-9%	-23%	10µM*	-1%
CCOC(=O)N(c1ccccc1)P1(=S)OCCO1	13%	u	u	6%[38.3 µM]	-3%
COc1cc(O)c(C(=O)c2ccccc2)cc1S(=O)(=O)O	u	13µM*	-1%	1%	-1%[39.9 µM]
O=C1NC(=O)N(CCC2=CCCCC2)C(=O)/C1=C/c1ccc(O)cc1	-2%	0.79µM*	11µM*	6%	0%
CN1C(=O)CCS(=O)(=O)[C@@H]1c1ccc(Cl)cc1	u	1%[20.9 µM]	-10%	2%	4%[17.1 µM]
CC(=O)O.CC(=O)O.[Cd]	u	13µM*	-11%	7%	-2%
CC(=O)OC1C[C@@]2(C)C(c3ccoc3)C[C@H]3O[C@@]32[C@@]2(C)C(=O)C(O)=C3C(C)(C)C(=O)C=C[C@]3(C)C12 (stereo partly specified)	x	-3%	-4%	32%	0%
Cc1nn(-c2ccccc2)c2c1C(c1ccc3c(c1)OCO3)SCC(=O)N2 (stereo unspecified)	-2%	-16%	8.9µM*	8%[38.3 µM]	-4%
CC(C)CCCC(C)C1CCC2C3=CC[C@@H]4CC(O)CC[C@@]4(C)C3CC[C@]21C (stereo partly specified)	19%	u	-7%	5%	-3%
O=C(O)CF	u	0%	-2%	28%	-3%
O=C(O)CCn1cc(C=C2C(=O)NC(=O)NC2=O)c(-c2ccc(Br)cc2)n1	u	-4%	28µM*	-12%	-1%
CCn1c(N)c(C(=O)NC)sc1=S	3%	2.8µM*	3.5µM*	14%[38.3 µM]	-2%
Cc1cc(OCC(=O)OC(C)(C)C)c2c3c(c(=O)oc2c1)CCC3	14%	u	u	-18%[38.3 µM]	-2%
N#CC(C#N)=NNc1cccc(Cl)c1	x	7%	-24%	38%	2%
COc1ccc(C(=O)C(Cc2ccccc2)N(C)C)cc1 (stereo unspecified)	-7%	28µM*	-4%	0%	6%
COP(=S)(OC)SCN1C(=O)c2ccccc2C1=O	10%	u	20µM*	0%[38.3 µM]	-3%
CCc1ccc(N2NC(=O)/C(=C/C=C/c3ccco3)C2=O)cc1	-12%	3.2µM*	-18%	15%	-4%
C[C@H](CCC(=O)O)[C@H]1CC[C@@H]2[C@H]3CC[C@H]4C[C@@H](O)CC[C@@]4(C)[C@H]3CC[C@]21C	u	8%[20.9 µM]	6%	3%	-2%[17.1 µM]
CCOc1cc(C=C2C(=O)NC(=O)NC2=O)cc([N+](=O)[O-])c1O	x	28µM*	x	8%	-7%
COc1cccc(CN2CCCCC2c2cccnc2)c1 (stereo unspecified)	u	32µM*	-16%	-1%[38.3 µM]	-3%
O=Cc1cn(Cc2ccc([N+](=O)[O-])cc2)c2ccccc12	u	2.2µM*	-17%	8%	2%
O=[N+]([O-])c1ccccc1CNCCc1ccc(F)cc1	-4%	u	-3%	9%[38.3 µM]	-5%
C[C@@H](CO)NC(=O)[C@@H]1C=C2c3cccc4[nH]cc(c34)C[C@H]2N(C)C1	x	u	u	6%	-3%
CN(c1ccccc1)S(=O)(=O)c1cccc(C(=O)N2CCN(c3ccccn3)CC2)c1	u	-5%	-9%	1%[38.3 µM]	-1%
COc1cc2c(cc1OC)[C@]13CC[N@+]4(C)CC5=CCO[C@H]6CC(=O)N2[C@@H]1C6[C@@H]5C[C@]34O (stereo partly specified)	x	16%[13.5 µM]	-1%	2%	-4%[7.66 µM]
SMILES	Lamin A splicing	ALDH1A1 block	HPGD inh	IMPase Li inh	Luc counter
Cc1cc(C=C2C(=O)N(C)C(=S)N(C)C2=O)c(C)n1C1CCCC1	0%	22µM*	-13%	39%[38.3 µM]	-4%
O=C(OCCCCN1C(=O)c2ccccc2C1=O)c1ccc(Br)o1	u	u	16µM*	22%[38.3 µM]	1%
CS/C(N)=C(C#N)/C(C#N)=C(\N)SC	x	7.1µM*	u	25%	-6%[39.9 µM]
ClP(Cl)(Cl)(Cl)Cl	x	x	-21%	-8%	x
N[C@]1(C(=O)O)CC[C@@H](C(=O)O)C1 (racemic)	x	3%	x	-26%	x
CC(C)c1cc2c(c(O)c1O)[C@]1(C(=O)O)CCCC(C)(C)C1CC2 (stereo partly specified)	x	16µM*	3.2µM*	29%	-8%
C=CCOC(=O)COc1cc(C)cc2oc(=O)c3c(c12)CCC3	4%	u	u	11%[38.3 µM]	13%
